# PubChem BioAssay AID651784 (National Center for Advancing Translational Sciences (NCATS), 2012)
# Records with an inconclusive call do not appear. Activity calls are given as the source filed them. Calls follow the shape of the dose curve; as a rule, active = well fitted inhibition curve with a large enough effect; inconclusive = small, poorly fitted or top-dose-only effect; inactive = no such curve, though single readings can be large or run the other way.
# Experiment: Acumen qHTS Assay for Inhibitors of the mTORC1 Signaling Pathway in MEF (Tsc2-/-, p53-/-) Cells: Hit Validation;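 also: phospho-rpS6 Ser235/236 immunofluorescence normalized to propidium iodide cell count; nearly all actives have a fitted effect of over 65% in size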;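 as to activity change, negative = inhibition: cells exposed to compound for 24 hours; plate controls were DMSO for no effect and 7.5 nM rapamycin control for full effect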
# Conditions: Acumen imaging; activity change, negative = inhibition: at 37.3 µM (top of the series)
# Potency is read from the fitted curve at half-maximal effect.
SMILES,"activity change, negative = inhibition",Potency
Cc1cccc(C(=O)Nc2c3c(nn2-c2ccc(Cl)cc2)CS(=O)(=O)C3)c1,12.6%,–
c1ccc(N2CCN(c3ncnc4[nH]ncc34)CC2)cc1,6.17%,–
COc1cccc(-c2nnc3sc(CN4CCCCC4)cn23)c1,–,1.04 µM (active)
O=C(COc1ccccc1-c1nc(-c2ccccc2)no1)Nc1cccc([N+](=O)[O-])c1,–,1.04 µM (active)
Cc1cc(-c2ccc(S(=O)(=O)Nc3cccc(C)c3C)s2)on1,–,4.14 µM (active)
CCOC(=O)Cc1ccc(NC(=O)n2ncc3cc(Cl)ccc32)cc1,–,8.26 µM (active)
COC(=O)c1ccc(Nc2nnc(-c3ccc(C)c(S(=O)(=O)N4CCN(C)CC4)c3)c3ccccc23)cc1,-21.5%,–
CCOC(=O)c1c(C)[nH]c(CCC(=O)NCCCN2CCN(c3cc(C)ccc3C)CC2)c1C,–,16.5 µM (active)
CCOC(=O)Cn1c(=O)c2c(nc(N3CCOCC3)n2Cc2ccccc2)n(C)c1=O,–,2.93 µM (active)
CCC1CCc2nc3sc(C(=O)Nc4cccc(F)c4)c(N)c3cc2C1 (configuration not stated),–,5.21 µM (active)
Cc1c(Cl)cccc1-c1ccc(C(=O)Nc2ccc3oc(-c4cccnc4)nc3c2)o1,-39.9%,–
CCc1ccc(-c2nc(CSCC(=O)NCc3ccc(C)cc3)c(C)o2)cc1,4.67%,–
O=C(Nc1cccc(NC(=O)c2ccccc2Cl)c1)c1cccc(Br)c1,-1.41%,–
COc1ccc(-c2nc3cc(NC(=O)Cc4ccc(Cl)cc4)ccc3o2)cc1OC,-60.1%,–
CCS(=O)(=O)c1ncc(Cl)c(C(=O)NCc2ccccc2)n1,–,6.56 µM (active)
O=C(Nc1ccc2oc(-c3ccc4ccccc4c3)nc2c1)c1cc(Br)ccc1Cl,–,9.27 µM (active)
CN1CCC(Nc2ncc3ncnc(Nc4ccc(F)c(Cl)c4)c3n2)CC1,-95%,–
COc1ccc(Cn2c(C(=O)O)c(CNCc3ccc(SC)cc3)c3ccc(OC)cc32)cc1,-12.2%,–
CCOc1cc(C2CC(=O)Nc3cc4c(cc32)OCCO4)ccc1O (configuration not stated),3.9%,–

SMILES,"activity change, negative = inhibition",Potency
Cc1cccc(NC(=O)c2nc(S(C)(=O)=O)ncc2Cl)c1,–,2.07 µM (active)
Cc1cccc(-n2cnc3cc(C(=O)NC4CCCCCC4)ccc32)c1,–,18.5 µM (active)
CCS(=O)(=O)c1ncc(Cl)c(C(=O)Nc2ccc(S(=O)(=O)N(C)c3ccccc3)cc2)n1,–,1.47 µM (active)
CN1CCN(C2(CNC(=O)COc3ccc(C(C)(C)C)cc3)CCCCC2)CC1,–,14.7 µM (active)
O=C(Nc1ccccc1)N(Cc1cccc(Cl)c1)c1ccccn1,14.8%,–
CCN1CCN(c2ccc(NS(=O)(=O)c3c(C)nc4sccn4c3=O)cc2Cl)CC1,-78.4%,–
CCCCS(=O)(=O)c1oc(-c2cccs2)nc1S(=O)(=O)c1ccc(F)cc1,–,3.69 µM (active)
COc1ccc(CC(=O)Nc2sc3c(c2C(=O)Nc2cccc(C)c2)CCCCC3)cc1,–,4.14 µM (active)
COc1ccccc1NC(=O)CSc1ccc(-c2ccccn2)nn1,–,11.7 µM (active)
CCN(CC)CCn1c(=N)n(CC(O)COc2ccccc2C)c2ccccc21 (configuration not stated),–,4.65 µM (active)
COc1cccc(-c2nc(S(=O)(=O)c3ccc(Cl)cc3)c(NCc3ccccc3)o2)c1,29.5%,–
Cn1ccc2c(OCC(=O)Nc3ccc(OC(F)(F)F)cc3)cccc2c1=O,–,16.5 µM (active)
CCOc1ccc(Nc2nc(-c3cccc(Cl)c3)c3c(n2)-c2ccccc2OC3)cc1,6.48%,–
COc1ccc(-c2[nH]nc3nc(-c4cc(OC)c(OC)c(OC)c4)cc(C(=O)O)c23)cc1,15.4%,–
CC(C)N(C(=O)CSc1nc2ccc(Cl)cc2[nH]1)c1ccccc1,-16%,–
Cc1ccc(Nc2nc(C(N)=O)c(NC(=O)c3ccccc3Br)s2)cc1,–,5.85 µM (active)
COCCCNC(=O)c1ccc(CSc2nc3cccnc3n2Cc2ccc(OC)cc2)cc1,2.82%,–
CC(C)OCc1cc(CN2CCN(c3cccc(C(F)(F)F)c3)CC2)c(O)c2ncccc12,–,11.7 µM (active)
